Assay outcomes from PubChem.
FMDV inh: antivirals against foot and mouth disease virus | 410,000 tested, 1.2% active | Potency, µM (series often up to 57.9 µM), usual class: inhibitors | FMDV antiviral cell-based qHTS; calls by dose curve; tested in HEK293T cells; also: read-out not given here; nearly all actives have a fitted effect of over 45% in size
Vaccinia mCherry: inhibitors of vaccinia virus infection (mCherry reporter signal). Vaccinia virus mCherry reporter infection, fluorescence. Potency, µM (doses to about 36.5 µM), usual class: inhibitors. 310,000 tested, 0.63% active. AID 720579; calls by dose curve; tested in A549 cells; also: nearly all actives have a fitted effect of over 35% in size
Lassa entry inh: Lassa virus entry inhibition | Potency, µM (doses to about 37.9 µM), most hits filed as inhibitors | Lassa virus pseudotype entry inhibition, cell reporter | 300,000 tested, 1.2% active; calls by dose curve; tested in HEK293 cells; also: nearly all actives have a fitted effect of over 50% in size
Vaccinia Venus: inhibitors of vaccinia virus (Venus reporter). 330,000 tested, 0.46% active. Potency, µM (series often up to 36.5 µM), hits mostly inhibitors. AID 720580. Vaccinia virus Venus reporter expression, fluorescence; calls by dose curve; tested in A549 cells; also: nearly all actives have a fitted effect of over 30% in size
HCMV antiviral: inhibitors of human cytomegalovirus; HFF cells, HCMV-luciferase reporter, 72 h; active compounds read low; activity change, negative = inhibition, % at 57.5 µM; 410,000 tested, 4.5% active; in the data active = activity change below about -60%; inconclusive = no clear call, values can overlap the other calls; inactive = above about -39%
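Human foreskin fibroblasts infected with luciferase-reporter HCMV at MOI 1 PFU/cell, compounds at two doses. Luciferase measured 72 h post infection; normalized to buffer-only basal and Salinomycin (10uM) controls.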
Marburg entry inh: blocks Marburg virus binding to or entry into cells | Potency, µM (highest dose often 37.8 µM), actives largely listed as inhibitors | 300,000 tested, 1.8% active | AID 540276 | Marburg virus pseudotyped entry inhibition, cell reporter; calls by dose curve; tested in HEK293 cells
Of the large screens only hits and unclear results are named; the others gave an inactive call. Sampled rows, rich in hits. Any-hit rate of the full collection: about 6.5%.

CCc1cccc(NC(=O)c2ccc(CNS(=O)(=O)c3ccc4c(c3)C(C)(C)C(=O)N4C)cc2)c1	FMDV inh 22µM, Lassa entry inh inconclusive, HCMV antiviral inconclusive (no result: Marburg entry inh)
Cc1cc(=O)n2cc(-c3ccccc3)nc2[nH]1	none (no result: Vaccinia mCherry, Vaccinia Venus)
Oc1c(C(c2ccccc2)N2CCOCC2)sc2nc(-c3ccco3)nn12 (stereo not drawn)	HCMV antiviral inconclusive (no result: Marburg entry inh)
COC(=O)CSc1nc(N)c(C#N)c(-c2ccc(O)cc2)c1C#N	FMDV inh 4µM (no result: Vaccinia mCherry, Lassa entry inh, Vaccinia Venus)
O=C(N[C@H]1CC[C@@]23CCCN2C(=O)CCC[C@H]3[C@H]1Cc1ccccc1)c1cccnc1	none (no result: FMDV inh, Vaccinia mCherry, Lassa entry inh, Vaccinia Venus, Marburg entry inh)
CCOc1cc2c(cc1/C=C/c1noc(C)c1[N+](=O)[O-])OC(C)C2 (stereo not drawn)	HCMV antiviral -61
NC1=C(Br)C(=O)c2ccccc2C1=O	Vaccinia Venus inconclusive, HCMV antiviral -86, Marburg entry inh inconclusive
Cc1nc(NC(C)(C)CO)c([N+](=O)[O-])cc1[N+](=O)[O-]	none
COc1ccc(Nc2nc(NCCO)nc(N3CCCC3)n2)cc1	HCMV antiviral inconclusive (no result: Vaccinia mCherry, Lassa entry inh, Vaccinia Venus, Marburg entry inh)
CC(C)(C)NC(=O)CN1CCCN(C(=O)COc2ccc(Cl)c3ccccc23)CC1	Vaccinia mCherry inconclusive, Lassa entry inh inconclusive
COc1ccc(-n2nnnc2S(=O)(=O)CC(=O)N2CCCCC2)cc1	FMDV inh 20µM, Vaccinia mCherry 13µM, Vaccinia Venus inconclusive (no result: Lassa entry inh, HCMV antiviral, Marburg entry inh)
CN(Cc1nc(Cc2ccccc2F)no1)CC1(N2CCOCC2)CCCCC1	Marburg entry inh inconclusive
CC(C)(C)c1ccc(C2Sc3ccccc3NC3=C2C(=O)c2ccccc23)cc1 (stereo not drawn)	FMDV inh inconclusive, Lassa entry inh inconclusive, HCMV antiviral -104.0 (no result: Marburg entry inh)
CCOC(=O)c1cc(C#N)c(N2CCN(C(=O)c3cccc(C(F)(F)F)c3)CC2)nc1C(F)(F)F	Lassa entry inh 1.8µM, HCMV antiviral inconclusive, Marburg entry inh 5µM
O=S(=O)(c1ccc2c(c1)C(=NO)c1cc(S(=O)(=O)N3CCCCC3)ccc1-2)N1CCCCC1	FMDV inh inconclusive, Vaccinia mCherry 1.8µM, Lassa entry inh 6.3µM, Vaccinia Venus 1.4µM, HCMV antiviral -102, Marburg entry inh inconclusive
C=CCN1CCN(C(c2ccc(Cl)cc2)c2nnnn2CCc2ccc(OC)c(OC)c2)CC1 (stereo not drawn)	HCMV antiviral -100.7
O=C(Nc1sc2c(c1C(=O)NCC(O)CO)CCCC2)c1ccccc1 (stereo not drawn)	Marburg entry inh inconclusive
CCOC(=O)c1cc(C#N)c(N2CCN(C(=O)c3ccccc3)CC2)nc1C(F)(F)F	FMDV inh inconclusive, Lassa entry inh 11µM, Marburg entry inh inconclusive
COCCCNC(=O)c1cccn2c(=O)c3cc4ccccc4cc3nc12	Lassa entry inh inconclusive, HCMV antiviral -81.2, Marburg entry inh inconclusive (no result: Vaccinia mCherry, Vaccinia Venus)
Cc1cc(-c2nn(-c3ccccc3F)cc2CN2CCCC(CO)C2)c(C)s1 (stereo not drawn)	Vaccinia mCherry inconclusive, Lassa entry inh inconclusive, HCMV antiviral -85.8, Marburg entry inh 5.62µM
O=C(Nc1ccc(NC(=O)c2cccs2)cc1)c1cccs1	Marburg entry inh inconclusive
O=C(COc1ccccc1Cl)N(Cc1cccs1)C1CCS(=O)(=O)C1 (stereo not drawn)	Lassa entry inh 0.5µM
O=c1cc(-c2ccc(O)cc2)oc2c1ccc1ccccc12	none (no result: Vaccinia mCherry, Lassa entry inh, Vaccinia Venus, Marburg entry inh)
CCN(CC)CCNC1=NCCn2c1cc1cc(OC)ccc12	Lassa entry inh 8.2µM, Marburg entry inh inconclusive (no result: Vaccinia mCherry, Vaccinia Venus)
CCCCCCNC(=O)Nc1ccccc1	none (no result: Vaccinia mCherry, Vaccinia Venus)
CCN1CC2=C(OC(N)=C(C#N)C2c2ccccc2)/C(=C\c2ccccc2)C1 (stereo not drawn)	FMDV inh 22.4µM, Lassa entry inh inconclusive, Marburg entry inh inconclusive (no result: Vaccinia mCherry)
N#Cc1c(NC(=O)c2ccc(Cn3cc(Br)cn3)o2)sc2c1CCCCCC2	FMDV inh inconclusive, HCMV antiviral -98.9, Marburg entry inh inconclusive (no result: Vaccinia mCherry, Vaccinia Venus)
CCOC(=O)c1cccc(NC(=O)CC2C(=O)N(c3ccc(F)cc3)C(=O)N2Cc2cccc(OC)c2)c1 (stereo not drawn)	Lassa entry inh inconclusive (no result: Marburg entry inh)
CC(=O)c1cccc(-c2ccnc3c2CC(C(=O)Nc2cccnc2)O3)c1 (stereo not drawn)	none (no result: Lassa entry inh, Marburg entry inh)
O=C(c1ccc(COc2ccccc2Br)o1)N1N=C(C(F)F)CC1(O)C(F)F (stereo not drawn)	Vaccinia Venus inconclusive, Marburg entry inh 7.08µM
CCOC(=O)c1ccc(N=C2SC(C(=O)Nc3ccc(C(=O)O)cc3)CC(=O)N2Cc2cccs2)cc1 (stereo not drawn)	HCMV antiviral -70.9, Marburg entry inh inconclusive
CCOC(=O)c1c(NC(=O)CCl)sc(CN(C)C)c1-c1ccccc1	FMDV inh 35µM, Marburg entry inh inconclusive
CCCc1cc(=O)oc2c(CN3CCN(C)CC3)c(O)c(Cl)cc12	none (no result: Vaccinia mCherry, Vaccinia Venus)
O=C(NC(Cc1c[nH]c2ccccc12)C(=O)N/N=C/c1cccnc1)c1cccs1 (stereo not drawn)	Lassa entry inh inconclusive, HCMV antiviral -78, Marburg entry inh inconclusive
O=C(Nc1ccc(S(=O)(=O)N2CCN(Cc3ccccc3)CC2)cc1)c1cnccn1	FMDV inh inconclusive, Lassa entry inh inconclusive, HCMV antiviral -85.9, Marburg entry inh inconclusive (no result: Vaccinia mCherry, Vaccinia Venus)
Cc1cnc(SCc2ccccn2)nc1C1CCCN(Cc2ccsc2)C1 (stereo not drawn)	none (no result: Lassa entry inh, HCMV antiviral, Marburg entry inh)
CC(NC(=O)c1ccc(NC(=O)c2nsc3ccccc23)cc1)c1ccccc1 (stereo not drawn)	none (no result: Marburg entry inh)
Cc1cccc(NC(=S)N=Nc2c(O)[nH]c3ccccc23)c1	Lassa entry inh inconclusive, Vaccinia Venus inconclusive, Marburg entry inh inconclusive
COc1ccc(-c2c(C)oc3c(CN4CCN(C)CC4)c(O)ccc3c2=O)cc1	HCMV antiviral -63 (no result: Lassa entry inh, Marburg entry inh)
CCN(CC)c1cc(C)c2cc(NC(=O)c3ccccc3F)ccc2n1	HCMV antiviral -79.6 (no result: Vaccinia mCherry, Lassa entry inh, Vaccinia Venus)
NNC(=O)c1[nH]c2ccc(Cl)cc2c1-c1ccccc1	Lassa entry inh inconclusive, Vaccinia Venus inconclusive, HCMV antiviral -96.9, Marburg entry inh inconclusive
